ELG1 genotoxic – qHTS screen for small molecules that induce genotoxicity in human embryonic kidney (HEK293T) cells expressing luciferase-tagged ELG1. AID 504466, 2011. 330,000 compounds, 1.3% hits. Potency, µM (series often up to 46 µM), hits mostly activators. HEK293T ELG1-luciferase reporter, luminescence, 16 h; note: nearly all actives have a fitted effect of over 60% in size
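Step 1: seed 2,000 HEK293T ELG1-luciferase cells per well. Step 2: add compound or DMSO, incubate 16 hr at 37 °C. Step 3: ONE-Glo, 30 min at room temperature, read luminescence.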
FLuc counter – qHTS profiling assay for firefly luciferase inhibitor/activator using purifed enzyme and Km concentrations of substrates (counterscreen for miR-21 project). Luciferin 4-monooxygenase (Photinus pyralis), P08659. 360,000 compounds, 6.9% hits. purified FLuc, Km substrates, luminescence inhibition. Potency, µM (top dose mostly 57.5 µM), most hits filed as inhibitors; note: nearly all actives have a fitted effect of over 55% in size
Target sequence (P08659 whole entry, looked up): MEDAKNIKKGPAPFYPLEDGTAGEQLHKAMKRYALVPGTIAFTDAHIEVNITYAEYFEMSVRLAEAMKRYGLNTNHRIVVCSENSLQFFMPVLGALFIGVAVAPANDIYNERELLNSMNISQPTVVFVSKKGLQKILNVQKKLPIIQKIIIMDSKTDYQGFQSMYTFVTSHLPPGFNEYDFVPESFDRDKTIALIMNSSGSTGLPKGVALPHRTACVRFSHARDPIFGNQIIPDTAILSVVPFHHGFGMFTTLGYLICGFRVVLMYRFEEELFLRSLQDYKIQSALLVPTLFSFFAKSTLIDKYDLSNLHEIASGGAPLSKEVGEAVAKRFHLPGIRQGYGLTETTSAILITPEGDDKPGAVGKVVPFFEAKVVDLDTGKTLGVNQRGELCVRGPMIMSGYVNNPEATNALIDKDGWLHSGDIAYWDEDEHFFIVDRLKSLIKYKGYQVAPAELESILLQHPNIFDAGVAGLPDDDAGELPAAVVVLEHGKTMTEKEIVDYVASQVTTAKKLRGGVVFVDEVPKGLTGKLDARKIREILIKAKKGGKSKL
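Biochemical qHTS of compounds, final roughly 60 µM downward over six points, against 10 nM purified firefly luciferase using Km concentrations of substrates (10 uM D-luciferin, 10 uM ATP) in Tris acetate pH 7.5 buffer; luminescence output.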
SMN2 splice enh – qHTS Assay for Enhancers of SMN2 Splice Variant Expression | HEK293 SMN2-luciferase splicing reporter, luminescence, 30-36 h | Potency, µM (top dose mostly 46.1 µM), hits mostly activators | 210,000 compounds, 2.8% hits | AID 1458, 2008; note: nearly all actives have a fitted effect of over 55% in size
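qHTS luciferase splicing reporter: luminescence rises when SMN2 exon 7 is included in transfected HEK293 cells. Compound exposure lasted 30-36 h at 37C, with 4.5 mM final sodium butyrate as control, followed by a ONE-Glo read.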
NPC1 prom act – qHTS Assay for NPC1 Promoter Activators; AID 485313, 2010; Potency, µM (doses to about 9.22 µM), hits mostly activators; Huh7 NPC1 promoter luciferase reporter, 24 h; 320,000 compounds, 2.4% hits; note: nearly all actives have a fitted effect of over 60% in size
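Stable NPC1-promoter luciferase Huh7 line; cpd (DMSO) 24 h, 37 °C, 5% CO2; Amplite luciferase reagent 10 min RT; luminescence readout. qHTS format.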
Rab9 prom act – qHTS Assay for Rab9 Promoter Activators | AID 485297, 2010 | 320,000 compounds, 2.8% hits | Potency, µM (series often up to 9.22 µM), actives largely listed as activators | Huh7 Rab9 promoter-luciferase reporter, luminescence, 24 h; note: nearly all actives have a fitted effect of over 60% in size
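Cells were plated at 1500 per well in reduced-serum medium with 10% FBS and left 2 h. Compound in DMSO was then added for 24 h at 37 °C. Reporter signal was read by luminescence after 10 min with luciferase detection reagent.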
ELG1 DNA repair – qHTS screen for small molecules that inhibit ELG1-dependent DNA repair in human embryonic kidney (HEK293T) cells expressing luciferase-tagged ELG1; AID 504467, 2011; HEK293T ELG1-luciferase reporter, luminescence, 16 h; DNA damage induced by 5-fluorouridine; Potency, µM (titrated, usually from 46.1 µM), hits mostly inhibitors; 330,000 compounds, 2.3% hits; note: nearly all actives have a fitted effect of over 55% in size
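Quantitative HTS, concentration-response format. 2,000 cells/well co-treated with 5-fluorouridine and compound, 16 hr in 5% CO2 at 37 °C; ONE-Glo luminescence read after 30 min.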
Hits are given with their value; i = inactive; ? = inconclusive; nt = no result given; [ ] = dose if it differs, or a comment. In the library only some 9.2% were active in any assay of this set; here they are far more common. Calls come from the whole dose curve; as a rule, active = well fitted curve in the direction sought with a large enough effect; inconclusive = small, poorly fitted or top-dose-only effect, or another doubt; inactive = no such curve, though single readings can be large; an effect the other way counts as inactive or inconclusive.

SMILES	ELG1 genotoxic	FLuc counter	SMN2 splice enh	NPC1 prom act	Rab9 prom act	ELG1 DNA repair
COc1cccc(C2=NN(C(=O)c3ccco3)C(c3ccco3)C2)c1 (stereo unspecified)	i	10.7µM	nt	i	i	i
Cc1ccc(C(=O)Nc2ccc(C(=O)N3CCCCC3)cc2)o1	?	23.9µM	nt	?	?	?
COc1cccc(-c2cc(C(=O)NCCc3ccc(OC)c(OC)c3)no2)c1	nt	i	i	nt	nt	nt
O=C(CCN1C(=O)S/C(=C\c2ccc(Cl)cc2)C1=O)Nc1ccc(C(=O)O)cc1	i	15.1µM	nt	i	i	?
CC(C)CCn1c(-c2nonc2N)nc2ccccc21	i	i	i	i	i	23µM
CCOc1ccc(N2C(=O)CC(SCCN)C2=O)cc1 (stereo unspecified)	?	17µM	11µM	1.4µM	2.2µM	?
CCN(CC)C(=O)c1ccc2c(c1[N+](=O)[O-])C(=O)c1ccccc1C2=O	?	i	12.6µM	2.82µM	2.24µM	?
COc1ccc(C=Nc2cccnc2N)cc1	i	11µM	nt	i	i	?
S=C(NC1CCCC1)N1CCN(C/C=C/c2ccccc2)CC1	i	i	i	i	i	18.3µM
O=C(/C=C/C=C/c1ccccc1)c1ccco1	i	3.01µM	nt	?	i	i
N#C/C(=C\c1ccc(Cl)cc1)C(=O)NCC1CCCO1 (stereo unspecified)	nt	?	i	nt	nt	nt
CCN(CC)S(=O)(=O)c1cccc(NC(=O)CC2CCCC2)c1	i	i	nt	i	i	?
Fc1ccc2nc(C3CCN(Cc4nc(CC5CC5)no4)CC3)[nH]c2c1	i	i	nt	i	i	?
CCOC(=O)CN1C(=O)S/C(=C\c2ccc3c(c2)OCO3)C1=O	i	21.3µM	nt	i	i	i
COc1ccc(/C(N)=N/OC(=O)Cc2ccc(C)cc2)cc1	i	?	i	i	i	?
CC(C)Cc1ccc(C(=O)Nc2ccc(Cc3ccncc3)cc2)o1	i	?	nt	i	i	20.6µM
COc1ccccc1N1CCN(C(=O)c2cc(S(=O)(=O)N3CCOCC3)ccc2C)CC1	i	i	nt	i	i	i
Cn1c(SCCOc2ccccc2Cl)nnc1-c1cccs1	i	?	i	i	i	?
CC(C)(O)c1cc(=O)sc2nc3ccccc3n12	?	9.5µM	14µM	3.5µM	0.56µM	?
O=C(c1csnn1)N1CCC2(CCCN(c3ccc(-c4ccccc4)cc3)C2)CC1	nt	nt	18µM	nt	nt	nt
Cc1ccc(OCCN2CCN(C(=O)CCC(=O)Nc3nnc(CC(C)C)s3)CC2)cc1	i	i	nt	i	i	2.6µM
NC(=O)c1ccc(NC(=O)c2ccc(COc3ccc(F)cc3)o2)cc1	i	i	nt	i	i	i
Cc1cc(C(=O)COC(=O)Cc2n[nH]c(=O)c3ccccc23)c(C)n1-c1ccc2c(c1)OCCO2	i	i	i	i	i	?
COc1ccc(-c2nsc(NC(=O)c3oc4ccccc4c3C)n2)cc1	nt	?	i	nt	nt	nt
NC(=O)CSc1nc(N)c2c3c(sc2n1)CCCCC3	?	8.49µM	i	i	i	?
SMILES	ELG1 genotoxic	FLuc counter	SMN2 splice enh	NPC1 prom act	Rab9 prom act	ELG1 DNA repair
O=C(NC(Cc1ccccc1)c1nc2ccccc2[nH]1)c1cccc([N+](=O)[O-])c1 (stereo unspecified)	i	i	nt	i	i	i
CCCn1c(C)cc(=O)c2cc(NC(=O)c3ccccn3)ccc21	i	i	i	i	i	16µM
Oc1[nH]c2ccc(Br)cc2c1N=NC(=S)Nc1ccc(F)cc1	i	i	nt	i	i	?
Cc1ccc(S(=O)(=O)NCc2ccccc2)cc1C(=O)N1CC(C)CC(C)C1 (stereo unspecified)	i	i	nt	i	i	i
N#Cc1c(N)nc2c(c1N)CC(COc1ccccc1)O2 (stereo unspecified)	?	17µM	nt	2.8µM	4.5µM	?
CC(C)(C)c1ccc(C(=O)Nc2ccc([N+](=O)[O-])cn2)cc1	?	1.9µM	2.8µM	0.71µM	1µM	?
CN(N=Nc1cccc([N+](=O)[O-])c1)c1ccccc1	?	9.5µM	nt	?	?	?
O=C(COC(=O)c1cnccn1)Nc1ccc2c(c1)OCO2	i	i	i	i	i	i
Cc1sc2c(c1C)c(=O)n(Cc1ccccc1)c(=O)n2CC(=O)Nc1cccc(Cl)c1	nt	i	i	nt	nt	nt
CCC(C)NC(=O)c1ccc(NS(=O)(=O)c2ccc3[nH]c(=O)[nH]c3c2)cc1 (stereo unspecified)	?	16.9µM	nt	i	i	?
CCOC(=O)c1ccc(N2Cc3ccccc3C2=N)cc1	?	?	i	i	i	?
CCOc1cccc2sc(NC(=O)c3ccc(S(=O)(=O)N4CCc5ccccc54)cc3)nc12	nt	i	nt	nt	nt	nt
O=C(O)Cn1c(=O)n(Cc2ccccc2)c2ccccc21	i	i	nt	i	i	i
Cc1ccc(OCC(=O)c2cc(C)n(C)c2C)c([N+](=O)[O-])n1	?	?	?	i	?	?
CCCC(=O)Nc1cccc(-c2nc3ccccc3o2)c1	i	?	i	i	i	i
CC1(C)Cc2c(cnn2-c2ccc(F)cc2)C(NC(=O)CN2CCCCC2=O)C1 (stereo unspecified)	i	19µM	nt	i	i	i
COC(=O)Nc1nnc(-c2ccccc2OC)s1	?	11µM	nt	3.5µM	2.2µM	?
CCOC(=O)C(=CNc1ccc2c(c1)CCN2C(C)=O)C(=O)OCC	i	12µM	nt	i	i	i
COc1cccc(NC(=S)N2CCC(c3ccc(C)cc3)C2)c1 (stereo unspecified)	i	13µM	nt	i	?	?
Cc1cc(C(=O)Nc2sc(C)c(-c3ccc(F)cc3)c2C(N)=O)no1	?	1.2µM	i	3.2µM	3.2µM	?
COc1ccc(C=C2C(=O)OC(C)(C)OC2=O)cc1OC	i	i	nt	i	i[1.84 µM]	?
COc1ccc(/C=N/NC(=O)c2cc(C3CC3)[nH]n2)cc1OC	i	?	nt	i	i	i
CCCNC(=O)c1n[nH]c2c1CC(C(C)(C)CC)CC2 (stereo unspecified)	i	?	nt	i	i	i
O=C(CCSCc1ccc(Cl)cc1)NCc1cccnc1	i	i	i	i	i	i
